30 compounds from PubChem BioAssay AID504602 (National Center for Advancing Translational Sciences (NCATS), 2011) can be followed below.

Records with an inconclusive call do not appear. Values without a mark were called inactive. The source made the active and inactive calls. Calls follow the shape of the dose curve; as a rule, active = well fitted curve in the direction sought with a large enough effect; inconclusive = small, poorly fitted or top-dose-only effect, or effect the other way, or another doubt; inactive = no such curve, though single readings can be large or run the other way.

A short description of the test: Quantitative high throughput screen to test cell viability of anti-malarial compounds targeting the delayed death phenotype. The note with it: HepG2 viability, CellTiter-Glo luminescence, 48 h; series mostly up to 46.1 µM; activity change, negative = cytotoxicity: at the top concentration. The source says:
The biochemical processes that make this organelle essential for erythrocytic stage parasites are not well understood. However, antibiotics, such as azithromycin and tetracycline, which target the apicoplast translational machinery, have a potent antimalarial effect. […] We have developed a cell-based assay that measures parasite growth based on the expression of an integrated copy of a firefly luciferase reporter. To detect small molecules that cause this 'delayed death' phenotype, erythrocytes infected with the luciferase-expressing parasites were incubated with compounds for either one or two generations, corresponding to 48 and 96 hours, respectively. Compounds that inhibit parasite growth in the second generation, but not the first, should be enriched in antimalarials that target the apicoplast. Growth inhibition is detected by a decrease in luciferase activity. The goal of this counterscreen is to measure the cytoxoxicity (against HepG2 cell line) of a set of anti-malarial compounds that target the delayed death pheonotype as identified by the qHTS assay that inhibit the development of the apicoplast in the malarial parasite Plasmodium falciparum. NIH Molecular Libraries Probe Production Network [MLPCN] NIH Chemical Genomics Center [NCGC] MLPCN Grant: R21 NS059500 Assay Provider: David Fidock and Eric Ekland, Columbia University
Cells were plated at a density of 2000 cells/well/5uL in 1536 well white tissue culture plate with culture medium. Triplicate plates were prepared. Plates were incubated at 37C, 5% CO2 for 5 hours and then 23nL of compounds and positive control were transferred to the assay plates. Tetraoctylammonium bromide was added as a positive control. Plates were then incubated at 37C, 5% CO2 for 48 hours. 5 uL of CellTitler-Glo buffer was added to each well and then incubated for 30 min at room temperature. Luminescence was measured using ViewLux (1 second, slow, 2X).
With `C[C@@H]1CN([C@@H](C)CO)C(=O)c2cc(NC(=O)Nc3ccccc3)ccc2O[C@@H](C)CCCCO[C@H]1CN(C)S(=O)(=O)c1cccc(F)c1`, the “activity change, negative = cytotoxicity” value is 4.87%.
Same read-out and setting: the result for `C[C@@H]1CN(C)C(=O)c2cc(NC(=O)Nc3ccccc3)ccc2O[C@@H](C)CCCCO[C@@H]1CN(C)S(=O)(=O)c1ccc(F)cc1` reads 16.5%; that for `C[C@@H]1CN(CCO)C(=O)c2cc(NC(=O)Nc3ccccc3)ccc2O[C@@H](C)CCCCO[C@H]1CN(C)S(=O)(=O)c1ccc(F)cc1`, -1.25%.
The same measure, in the same setting: the result for `CC(C)NC(=O)Nc1ccc2c(c1)C(=O)N([C@@H](C)CO)C[C@@H](C)[C@H](CN(C)S(=O)(=O)c1ccc(F)cc1)OCCCC[C@H](C)O2` reads 16.9%.
Turning to `COCOC[C@H](C)N1C[C@@H](C)[C@H](CN(C)S(=O)(=O)c2ccc(F)cc2)OCCCC[C@H](C)Oc2ccc(NC(=O)Nc3ccccc3)cc2C1=O`, the Potency was 7.91 µM (active).
Take `C[C@@H]1CN([C@@H](C)COC(C)(C)C)C(=O)c2cc(NC(=O)Nc3ccccc3)ccc2O[C@@H](C)CCCCO[C@H]1CN(C)S(=O)(=O)c1ccc(F)cc1`: the “activity change, negative = cytotoxicity” value was 4.18%.
Still for that read-out and setting: the figure for `COCCOC(=O)N(C)C[C@@H]1OCCCC[C@H](C)Oc2ccc(NC(=O)Nc3ccccc3)cc2C(=O)N([C@@H](C)CO)C[C@H]1C` is 6.18%; for `C[C@@H]1CN([C@@H](C)CO)C(=O)c2cc(NC(=O)Nc3ccccc3)ccc2O[C@@H](C)C/C=C\CO[C@H]1CN(C)S(=O)(=O)c1ccc(F)cc1` it is 25.5%.
On to `Cc1noc(C)c1NC(=O)Nc1ccc2c(c1)C(=O)N(C(C)C)C[C@@H](C)[C@H](CN(C)S(=O)(=O)c1ccc(F)cc1)OCCCC[C@H](C)O2`, for which the “activity change, negative = cytotoxicity” value is 9.18%.
`C[C@@H]1CN([C@@H](C)COC(=O)C(C)(C)C)C(=O)c2cc(NC(=O)Nc3ccccc3)ccc2O[C@@H](C)CCCCO[C@H]1CN(C)S(=O)(=O)c1ccc(F)cc1`: the “activity change, negative = cytotoxicity” value is 19.5%.
Turning to `C=CCOC(=O)N(C)C[C@@H]1OCCCC[C@H](C)Oc2ccc(NC(=O)Nc3ccccc3)cc2C(=O)N([C@@H](C)CO)C[C@H]1C`, the “activity change, negative = cytotoxicity” value was -17.9%.
With `C[C@@H]1CN([C@@H](C)COC(=O)c2ccccc2)C(=O)c2cc(NC(=O)Nc3ccccc3)ccc2O[C@@H](C)CCCCO[C@H]1CN(C)S(=O)(=O)c1ccc(F)cc1`, the “activity change, negative = cytotoxicity” value was 3.02%.
Same read-out and setting: the result for `C=CCOC(=O)N(C)C[C@@H]1OCCCC[C@H](C)Oc2ccc(NC(=O)Nc3ccccc3)cc2C(=O)N([C@H](C)COC(=O)c2ccccc2)C[C@H]1C` reads 19.1%; that for `C[C@@H]1CN([C@@H](C)CO)C(=O)c2cc(NC(=O)Nc3ccccc3)ccc2O[C@@H](C)CCCCO[C@H]1CN(C)C(=O)OC(C)(C)C`, -7.33%.
On the same count and under the same terms, the figure for `C[C@@H]1CN(CCO[Si](C)(C)C(C)(C)C)C(=O)c2cc(NC(=O)Nc3ccccc3)ccc2O[C@@H](C)CCCCO[C@H]1CN(C)S(=O)(=O)c1ccc(F)cc1` is -5.91%; for `C[C@@H]1CN([C@@H](C)CO)C(=O)c2cc(NC(=O)Nc3ccccc3)ccc2O[C@@H](C)C/C=C/CO[C@H]1CN(C)S(=O)(=O)c1ccc(F)cc1` it is 4.49%; for `COc1ccc(COCCN2C[C@@H](C)[C@H](CN(C)S(=O)(=O)c3ccc(F)cc3)OCCCC[C@H](C)Oc3ccc(NC(=O)Nc4ccccc4)cc3C2=O)cc1` it is -2.11%.
Still for that read-out and setting: the figure for `C[C@@H]1CN([C@@H](C)CO)C(=O)c2cc(Nc3nc4ccccc4o3)ccc2O[C@@H](C)CCCCO[C@H]1CN(C)S(=O)(=O)c1ccc(F)cc1` is 11.4%; for `C[C@@H]1CN([C@H](C)CO[Si](C)(C)C(C)(C)C)C(=O)c2cc(NC(=O)Nc3ccccc3)ccc2O[C@@H](C)CCCCO[C@H]1CN(C)S(=O)(=O)c1ccc(F)cc1` it is -18%; for `C=CCOC(=O)N(C)C[C@H]1OCCCC[C@H](C)Oc2ccc(NC(=O)Nc3ccccc3)cc2C(=O)N([C@@H](C)CO[Si](C)(C)C(C)(C)C)C[C@H]1C` it is -5.42%.
Turning to `C[C@@H]1CN([C@@H](C)CO)C(=O)c2cc(NC(=O)Nc3ccccc3)ccc2O[C@@H](C)CCCCO[C@H]1CN(C)S(=O)(=O)c1ccc(C(F)(F)F)cc1`, the “activity change, negative = cytotoxicity” value is -7.97%.
On the same count and under the same terms, the result for `C[C@@H]1CN([C@@H](C)COC(=O)c2ccccc2)C(=O)c2cc(NC(=O)Nc3ccccc3)ccc2O[C@@H](C)CCCCO[C@H]1CN(C)C(=O)OC(C)(C)C` reads -7.44%; that for `C[C@@H]1CN([C@@H](C)CO)C(=O)c2cc(NC(=O)Nc3ccccc3)ccc2O[C@@H](C)CCCCO[C@H]1CN(C)S(=O)(=O)c1ccccc1F`, 7.68%.
Consider `C[C@@H]1CN([C@@H](C)CO[Si](C)(C)C(C)(C)C)C(=O)c2cc(NC(=O)Nc3ccccc3)ccc2O[C@@H](C)CCCCO[C@H]1CN(C)S(=O)(=O)c1ccc(F)cc1`, for which the “activity change, negative = cytotoxicity” value is -14.3%.
As to `C[C@@H]1CN([C@@H](C)CO)C(=O)c2cc(NC(=O)Nc3ccccc3)ccc2O[C@@H](C)CCCCO[C@H]1CN(C)S(=O)(=O)c1cccnc1`, the “activity change, negative = cytotoxicity” value is 4.77%.
On to `C[C@@H]1CN([C@@H](C)CO)C(=O)c2cc(NC(=O)Nc3ccccc3)ccc2O[C@@H](C)CCCCO[C@H]1CN(C)Cc1ccc(C(F)(F)F)cc1`, for which the “activity change, negative = cytotoxicity” value was 16.6%.
On the same count and under the same terms, the figure for `COc1ccc(COC[C@H](C)N2C[C@@H](C)[C@H](CN(C)S(=O)(=O)c3ccc(F)cc3)OCCCC[C@H](C)Oc3ccc(NC(=O)Nc4ccccc4)cc3C2=O)cc1` is -15%.
Turning to `C[C@@H]1CN([C@@H](C)CO)C(=O)c2cc(N)ccc2O[C@@H](C)CCCCO[C@H]1CN(C)S(=O)(=O)c1ccc(F)cc1`, the “activity change, negative = cytotoxicity” value was 8.01%.
Still for that read-out and setting: the figure for `C[C@@H]1CN([C@@H](C)CN=[N+]=[N-])C(=O)c2cc(NC(=O)Nc3ccccc3)ccc2O[C@@H](C)CCCCO[C@H]1CN(C)S(=O)(=O)c1ccc(F)cc1` is -2.67%; for `Cc1noc(C)c1NC(=O)Nc1ccc2c(c1)C(=O)N([C@@H](C)CO)C[C@@H](C)[C@H](CN(C)S(=O)(=O)c1ccc(F)cc1)OCCCC[C@H](C)O2` it is 12.1%.
